Screening results from PubChem.
Hits are enriched below; roughly 17% of the tested compounds scored in any of these assays.
HepG2 tox: HepG2 cytotoxicity, counter-screen for TGF-b inhibitors; HepG2 CAGA-GFP viability, ATP luminescence, 18 h; Potency, µM (series often up to 46.1 µM), usual class: cytotoxic; 410,000 tested, 0.76% active
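HepG2 CAGA-GFP cells (1000/well, DMEM with 1% FBS) received compound, then TGF-beta at 500 pg/mL final, and were incubated 18 hours at 37 degrees C. Viability was read by CellTiter-Glo luminescence. Media-only wells were set as complete cell-killing and DMSO as no toxicity.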
TDP1 cell noCPT: qHTS for Inhibitors of human tyrosyl-DNA phosphodiesterase 1 (TDP1): qHTS in cells in absence of CPT. AID 686978, 2013. DT40 Tdp1-/- hTDP1 cells, no CPT, ATP luminescence, 48 h. Potency, µM (series often up to 46.2 µM), most hits filed as inhibitors. 420,000 tested, 15% active; note: nearly all actives have a fitted effect of over 55% in size
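Chicken DT40 Tdp1-/- cells complemented with human TDP1, screened without camptothecin (DMSO vehicle only), 400 cells/well. Compounds pin-transferred, cells incubated at 37 °C for at least 48 hr. Growth read as ATP-dependent luminescence (CellTiter-Glo, 30 min at RT).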
ATXN viability: viability counter-screen for ATXN expression inhibitors | S2 cells (HEK-293 line with an ATXN2-luciferase reporter) viability, CellTiter-Fluor protease fluorescence, 24 h | Potency, µM (top dose mostly 56.7 µM), hits mostly cytotoxic | 400,000 tested, 0.49% active | AID 651635; note: nearly all actives have a fitted effect of over 40% in size
TGFb inhibitor: inhibitors of TGF-b signaling. 410,000 tested, 1.2% active. Potency, µM (doses to about 46.1 µM), actives largely listed as inhibitors. HepG2 CAGA-GFP TGF-b/SMAD3 reporter, GFP fluorescence, 18 h; TGF-beta stimulated, 500 pg/mL final; note: nearly all actives have a fitted effect of over 65% in size
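Read-out: total well GFP (ex488/em500-530) summed from mean per-cell fluorescence. Cells: HEPG2 CAGA-GFP, 1% FBS DMEM, 18 h at 37 degrees C with 500 pg/mL final TGF-beta. Unstimulated wells served as the full-inhibition control; stimulated DMSO wells = 0%.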
ATXN2 expr inh: ATXN2 expression inhibition; HEK-293 ATXN2-luciferase reporter, luminescence, 24 h; Potency, µM (titrated, usually from 57 µM), most hits filed as inhibitors; 360,000 tested, 0.72% active; note: nearly all actives have a fitted effect of over 55% in size
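ATXN2-luciferase reporter cells (luciferase flanked by upstream and downstream ATXN2 gene portions) were treated 24 h at 37 °C with compounds at up to 57 uM. SteadyGlo luminescence gave expression; GF-AFC fluorescence gave viability.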
DT40 TDP1 CPT: growth inhibition of DT40 Tdp1-/-;hTDP1 cells with camptothecin (screen for TDP1 inhibitors); 420,000 tested, 12% active; Potency, µM (doses to about 46.2 µM), hits mostly inhibitors; chicken DT40 Tdp1-/-;hTDP1 cells + 20 nM CPT, ATP luminescence, 48 h; AID 686979; note: nearly all actives have a fitted effect of over 55% in size
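Cell growth measured by CellTiter-Glo luminescence after a minimum 48 h, 37 C compound exposure with 20 nM CPT in Tdp1-knockout DT40 cells stably expressing hTDP1, seeded 400/well; qHTS titration format.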
Of the large screens only hits and unclear results are named; the others gave an inactive call. Calls come from the whole dose curve; as a rule, active = well fitted curve in the direction sought with a large enough effect; inconclusive = small, poorly fitted or top-dose-only effect, or another doubt; inactive = no such curve, though single readings can be large; an effect the other way counts as inactive or inconclusive.

Cc1ccc2sc(N(CCCN(C)C)C(=O)c3ccc(S(=O)(=O)N(C)C4CCCCC4)cc3)nc2c1C	TDP1 cell noCPT 5.8µM, TGFb inhibitor inconclusive, ATXN2 expr inh inconclusive, DT40 TDP1 CPT 9.2µM (no result: ATXN viability)
CCNc1ncc2nc(-c3ccccc3)c(=O)n(C3CC3)c2n1	none (no result: HepG2 tox, ATXN viability, TGFb inhibitor, ATXN2 expr inh)
O=C(NC(=O)c1ccccc1F)Nc1nc(-c2cccs2)cc(C(F)(F)F)n1	TDP1 cell noCPT inconclusive, DT40 TDP1 CPT 23.1µM
O=C(NC1CC1)c1cccc2c1C(=O)c1ccc(N3CCC(Cc4ccccc4)CC3)cc1S2(=O)=O	TDP1 cell noCPT 13µM, ATXN2 expr inh inconclusive, DT40 TDP1 CPT 23µM (no result: ATXN viability)
O=C(N/N=C/c1ccsc1)c1cc2ccccc2o1	none (no result: ATXN2 expr inh)
COc1ccc(O)c(/C=N/NC(=O)c2cccc(N3CCCC3=O)c2)c1	TDP1 cell noCPT 3.3µM, ATXN2 expr inh inconclusive, DT40 TDP1 CPT 5.2µM
C=CS(=O)(=O)N(Cc1ccccc1)[C@H](CO)CC(C)C	TDP1 cell noCPT 11.2µM, ATXN viability inconclusive, DT40 TDP1 CPT 10µM
O=C(CN1CCN(c2ccccc2)CC1)NC(=O)NCc1ccco1	none
Cc1ccc(-c2nc3c(c(SCC(=O)N4CCOCC4)n2)COC(C)(C)C3)cc1	TDP1 cell noCPT inconclusive, DT40 TDP1 CPT inconclusive
COc1ccc([C@H]2N[C@]3(CCCN(Cc4ccc(C(F)(F)F)cc4)C3=O)[C@H]3C(=O)N(Cc4ccccc4)C(=O)[C@@H]23)cc1	TDP1 cell noCPT 18µM, ATXN viability inconclusive, DT40 TDP1 CPT inconclusive
Cn1cc([N+](=O)[O-])c(C(=O)Nc2ccc(C(=O)N3CCCCC3)cc2)n1	HepG2 tox 8.9µM, TGFb inhibitor inconclusive
CCC1(C)Cc2ccccc2-c2nc(NCCO)[nH]c(=O)c21 (centres undefined)	TDP1 cell noCPT inconclusive, DT40 TDP1 CPT inconclusive
CC1(C)Cc2nc3sc4c(SCC(=O)NCc5ccco5)ncnc4c3cc2CO1	TDP1 cell noCPT 2.31µM, ATXN viability inconclusive, DT40 TDP1 CPT 2.06µM
COc1ccc2[nH]c(=O)c(-c3nnn(-c4ccc(Cl)nc4)n3)cc2c1	TDP1 cell noCPT inconclusive, DT40 TDP1 CPT 11.6µM
CC1CCCCC1NC(=O)C1CCN(c2c3c(nc4ncnn24)CCC3)CC1 (centres undefined)	TDP1 cell noCPT 11.6µM
COc1ccc2c(c1)[nH]c1c(N3CCSCC3)ncnc12	TDP1 cell noCPT 8.2µM, ATXN2 expr inh inconclusive, DT40 TDP1 CPT 7.3µM
Cc1cc(-c2ccc(C)c(S(=O)(=O)NC(c3cccs3)C(C)C)c2)on1 (centres undefined)	TDP1 cell noCPT 18.4µM, TGFb inhibitor inconclusive, DT40 TDP1 CPT 18.4µM
CCCNC(=O)NC(=O)COC(=O)CNS(=O)(=O)/C=C/c1ccccc1	none (no result: ATXN2 expr inh)
CCc1nc2ccc(C(=O)Nc3cc(-c4ccccc4)ccc3OC)cn2c1N(C)C(=O)c1cccc(OC)c1	TDP1 cell noCPT 18µM, DT40 TDP1 CPT inconclusive
CC(=O)C[C@H](O)CC(=O)[C@H]1OC(=O)CCCCCCCc2ccccc21	none
Cc1ccc2c(c1)S(=O)(=O)N(C)C(c1ccccc1)=C2	TDP1 cell noCPT inconclusive, DT40 TDP1 CPT 18.4µM
Cc1ccc(OCc2nc(-c3ccc(C(=O)N4CCN(c5ccccc5F)CC4)cc3)oc2C)cc1	none
CC(C)(C)S(=O)(=O)/C(C#N)=C/c1cccn1S(=O)(=O)c1ccccc1	TDP1 cell noCPT 23µM
CC(C)[C@H](NC(=O)c1ccc(Cl)cc1Cl)C(=O)NNC(=O)c1ccco1	none
COc1ccc(-c2nc(C(=O)NCCCN3CCOCC3)cc3c2[nH]c2ccccc23)cc1OC	TDP1 cell noCPT 3.7µM, ATXN viability inconclusive, ATXN2 expr inh inconclusive, DT40 TDP1 CPT 13µM
Cc1ccc(NC(=O)CN2CCN(C)CC2)cc1S(=O)(=O)N1CCOCC1	none
O=C(N/N=C/c1ccc(-c2cccc(C(F)(F)F)c2)o1)c1cccc(F)c1	TDP1 cell noCPT 14µM, ATXN viability inconclusive, TGFb inhibitor inconclusive, ATXN2 expr inh inconclusive, DT40 TDP1 CPT 18µM
Cc1ccccc1OCc1occc1C(=O)Nc1cccc(-n2cnnn2)c1	TDP1 cell noCPT 18.4µM, TGFb inhibitor 14.1µM, DT40 TDP1 CPT 23.1µM (no result: ATXN2 expr inh)
C[C@H]1CN([C@@H](C)CO)C(=O)CCCn2nncc2CO[C@@H]1CN(C)S(=O)(=O)c1cn(C)cn1	none
CCCCC(=O)N1CCCC(c2nc(-c3cccc(OC)c3)no2)C1 (centres undefined)	TDP1 cell noCPT 14.6µM, ATXN viability inconclusive, DT40 TDP1 CPT inconclusive (no result: ATXN2 expr inh)
CCc1ccc(OC(C)c2nc(-c3ccc(-n4cccc4)cc3)no2)cc1 (centres undefined)	TDP1 cell noCPT inconclusive (no result: ATXN viability, ATXN2 expr inh)
Cc1cc(C)nc(-n2nc(C)cc2NC(=O)CNC(C)c2ccccc2)n1 (centres undefined)	TDP1 cell noCPT 20.6µM, DT40 TDP1 CPT inconclusive
CCc1nc2ccc(C(=O)NCC3CCCCC3)cn2c1N(C)Cc1nccs1	TDP1 cell noCPT 21µM, ATXN viability inconclusive, DT40 TDP1 CPT 16µM
C=N[C@@H](C(=O)N[C@@H]1C(=O)N2[C@@H]1SC(C)(C)[C@@H]2C(=O)O)c1ccccc1	none (no result: HepG2 tox, ATXN viability, TGFb inhibitor, ATXN2 expr inh)
O=C(NCc1ccc(F)cc1)C1CC(=O)N(Cc2ccco2)C1 (centres undefined)	none
CC(=O)N1CCCC1c1nc2ccccc2n1Cc1cc(C)ccc1C (centres undefined)	TDP1 cell noCPT 23µM, DT40 TDP1 CPT 23µM
COc1cc(/C=N/NC(=O)c2cccc(C(=O)N/N=C/c3ccc(O)c(OC)c3)n2)ccc1O	none
COc1ccc2[nH]c(=O)c(-c3nnn(-c4ccccc4)n3)cc2c1	TDP1 cell noCPT inconclusive, DT40 TDP1 CPT inconclusive
O=S1(=O)CCN2C(=N1)Sc1c2ccc2c1CCCC2	none
CC(C)(C)c1ccc(NC(=O)COc2ccc(-n3ccnc3)cc2)cc1	TDP1 cell noCPT 16µM, DT40 TDP1 CPT 15µM
CN(C)C(=O)CSc1ncnc2scc(-c3ccccc3)c12	none
CC(C)Oc1ccc(F)cc1-c1cc(C(=O)N2CCc3ccccc3C2)[nH]n1	TDP1 cell noCPT inconclusive, ATXN viability inconclusive, TGFb inhibitor 14µM, ATXN2 expr inh inconclusive, DT40 TDP1 CPT inconclusive
CCN(CC)CCN1C(=O)C(=O)/C(=C(/O)c2ccc(OC(C)C)cc2)C1c1cccs1 (centres undefined)	none
O=C(N/N=C/c1ccc(-c2cccc(C(F)(F)F)c2)o1)c1ccccc1O	TDP1 cell noCPT 8.2µM, ATXN viability inconclusive, ATXN2 expr inh inconclusive, DT40 TDP1 CPT 10µM
